Data from PubChem BioAssay AID1159606 (Sanford-Burnham Center for Chemical Genomics, 2016).
Screen size: about 360,000 compounds; about 7,300 (2%) were called active. Rule as the data show it: active = inhibition above about 50%; inactive = the rest. This excerpt belongs to a sample that is enriched for actives.

assay: blockers of TWEAK-induced Fn14 reporter activity – luciferase reporter cells, uHTS, primary screen (AID 1159606); conditions: TWEAK-stimulated Fn14 reporter cells, luciferase luminescence, 8 h; at 10 µM; active compounds read high

inhibition, inactive:
CCOC(=O)C1=CC[C@@H](c2ccccc2)N(S(=O)(=O)c2ccc(C)cc2)[C@H]1c1cccc(OC)c1 3.81%
COc1cc(/C=N/Nc2ccc(C)cc2)cc(Br)c1O 4.13%
CCOC(=O)c1sc(NC(=O)c2sc(C)nc2C)nc1C -39.5%
C=CCc1cc(S(=O)(=O)c2ccc(O)c(CC=C)c2)ccc1O 30.9%
CCN(CC)c1ccc(NC(=O)c2ccc(=O)[nH]c2)cc1S(=O)(=O)Nc1ccc(OC)cc1 9.69%
CSc1nnc(CNC(=O)c2ccccc2)n1-c1ccc(F)cc1 23.6%
COc1ccc(N(CC(=O)Nc2cc(OC)ccc2OC)S(=O)(=O)c2c(C)noc2C)cc1 -0.61%
CC(C)(O)C1=C[N+](=O)CC=C1 13.1%
COc1ccc(CNC(=O)c2c[nH]c3c(OC)cc(OC)cc3c2=O)cc1 -46.6%
CCc1ccccc1NC(=O)c1cc(-c2ccc3c(c2)OCO3)on1 -6.05%
CC(=O)Nc1ccc(S(=O)(=O)N2CCCC2C(=O)O)cc1 (stereo not given) 0.16%
COc1ccc(OC)c(CN2C(=O)CCC2(C)c2nnnn2Cc2ccccc2)c1 (stereo not given) -0.14%
CC(NC(=O)COC(=O)Cn1cc(C(F)(F)F)ccc1=O)c1ccccc1 (stereo not given) 19.7%
O=C(NC1CCN(S(=O)(=O)c2ccc(F)cc2)CC1)c1ccccc1 -13.3%
CN(C)c1ccc2c(=O)[nH][nH]c(=O)c2c1 -6.35%
O=C(CCCl)Nc1ccc(S(=O)(=O)NCc2ccco2)cc1 13%
CCc1cccc(CC)c1NC(=S)NCc1ccc2[nH]c(C)cc2c1 12.3%
Cc1cc2nc(-c3ccc(F)cc3)c(Cc3ccsc3)n2c(C)c1Br 0.39%
CCOc1ccc(C(=O)Nc2ccc(CN3CCOCC3)cc2)cc1Cl -17.1%
O=C(NCCC1=CCCCC1)c1ccc(-n2cncn2)cc1 -8.52%
COC(=O)C1NN=C(C(=O)c2ccc(Br)cc2)C1c1cccc(Br)c1 (stereo not given) 48.4%
Cc1cccc(C)c1NC(=O)CNC(=O)c1ccc(N2CCOCC2)c([N+](=O)[O-])c1 8.19%
COCCCNC(=O)CC1C[C@H](C(=O)N2CCCCC2)[C@@]2(CCc3ccccc3)c3[nH]c4ccccc4c3CCN2C1=O (stereo not given in full) 17.5%
CCN1CCN(CCNC(=O)c2ccc3c(c2)NC(=O)/C(=C\c2cccc(Cl)c2)S3)CC1 -66.6%
Cc1cc(-c2n[nH]c(=S)n2-c2ccc(C)c(C)c2)no1 4.62%
CCCCN(CC)C(=O)c1ccccc1Oc1ccccc1 11.6%
O=C(Cn1cnc2cc([N+](=O)[O-])ccc2c1=O)NC(=O)NCc1ccccc1 -1.13%
COc1ccc(C(=O)Nc2cc(S(=O)(=O)N3CCCC3)ccc2Cl)cc1 -16%
CCC(C)NC(=O)CN(C1CCCCC1)S(C)(=O)=O (stereo not given) 5.8%
C(#CCN1CCOCC1)CCCN1CCOCC1 -1.19%
O=C(CSc1nnc(-c2ccco2)o1)NCC(=O)c1ccccc1 7.83%
O=C(C[C@H]1C[C@H](C(=O)N2CCOCC2)[C@@]2(CCC3CCCC3)c3[nH]c4ccc(Cl)cc4c3CCN2C1=O)NCc1ccco1 32.8%
CCc1cc(C(=O)Nc2nnc(C3CC3)s2)sc1C 7.61%
CC(C)Cn1cc(-c2cncc3nccn23)cn1 5.78%
CCOc1ccc(CN2CCN(CCCc3ccccc3)C(CCO)C2)cc1 (stereo not given) 1.65%
COCc1ccc(C(=O)NC2CC(C)(C)Cc3c2cnn3-c2ccc(C)cc2)o1 (stereo not given) 3.46%
CCOC(=O)C1=C(CSc2nccn2C)NC(=O)NC1c1ccc(OC)cc1 (stereo not given) -0.26%
O=[N+]([O-])c1ccc(S(=O)(=O)Nc2cccc(-c3ccc(N4CCCC4)nn3)c2)cc1 -10.7%
Cc1ccc(-c2nc3c(C)cc(Br)cn3c2Cc2ccccc2)cc1 13.1%
C=CCn1c(=NC(=O)c2cccs2)sc2cc(NC(C)=O)ccc21 -34.5%
COC(=O)COc1ccc(S(=O)(=O)N2CCOCC2)cc1 12.7%
O=C(Nc1cccc(F)c1)[C@@H]1CCCN1 -1.09%
COc1ccc(CNC(=O)COC(=O)CCS(=O)(=O)c2ccc(C)cc2)cc1OC -0.44%
COc1ccc(C=C(C#N)C#N)c(CSc2ccccn2)c1 9.11%
Cc1cc(=O)oc(C)c1C(=O)Nc1cnc2ccccc2c1 1.75%
Cc1ccc(C(=O)/C=C/Nc2ccc(S(=O)(=O)Nc3onc(C)c3C)cc2)cc1 -32%
CNC(=O)NCCN1CCCC1=O -16.3%

inhibition, active:
COc1ccc(Nc2ncc(F)c(N3CCOCC3)n2)cc1 60.1%
COc1ccc(/C=N/Nc2ccccc2C(=O)O)cc1 57%
CCOC(=O)C1=C(C)N=c2s/c(=C\C(=O)OC)c(=O)n2C1c1ccc(OC)cc1 (stereo not given) 87.1%
COc1ccc2nc(Nc3nc(-c4cc5ccccc5oc4=O)cs3)sc2c1 64.4%
CCC(C)Cn1c(O)cc2nn(-c3nc4ccccc4s3)c(=O)c-2c1C (stereo not given) 61.6%
CC1CCCCC1NC(=O)/C(C#N)=C/C=C/c1ccccc1[N+](=O)[O-] (stereo not given) 84.9%
COc1ccc(NC(=O)ON=C2c3ccccc3-c3ccccc32)cc1 57.8%
CC(=O)Nc1ccc(NC(=O)C(C)OC(=O)c2ccccc2C(=O)c2ccc(Cl)c([N+](=O)[O-])c2)cc1 (stereo not given) 95.7%
COc1ccc(OC)c(C(=O)c2coc3ccc(OC)cc23)c1 67.6%
COc1cccc2cc(C(N)=O)/c(=N\NC(=O)c3ccccc3)oc12 91.4%
Cc1cc(C)nc(Nc2n[nH]c(-c3ccccc3N)n2)n1 53.5%
c1c2c(cc3sc(N4CCCCC4)nc13)OCCO2 98.9%
Clc1ccc2nc(-c3ccccc3)nc(C(Cl)Cl)c2c1 54.4%
